# Bioassay records from PubChem.
# TDP1 cell CPT: DT40-hTDP1 cell growth loss with CPT. hit rate 12% among 420,000. chicken DT40 Tdp1-/-;hTDP1 cells + 20 nM CPT, ATP luminescence, 48 h. Potency, µM (doses to about 46.2 µM), inactives show top-dose activity change, negative = growth inhibition, usual class: inhibitors; also: potency is read from the fitted curve at half-maximal effect; nearly all actives have a fitted effect of over 55% in size
#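 Chicken DT40 Tdp1-/- cells stably complemented with human TDP1 were seeded at 400 cells/well in medium containing 20 nM camptothecin, exposed to pin-transferred compounds, and grown at 37 °C for at least 48 hr. Viability was read as ATP luminescence.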
# TDP1 block: TDP1 (human) enzyme inhibition; Potency, µM (series often up to 130 µM), for the others: top-dose activity change, negative = inhibition, actives largely listed as inhibitors; recombinant TDP1, AlphaScreen DNA substrate cleavage; Q9NUW8; hit rate 0.28% among 350,000; also: potency is read from the fitted curve at half-maximal effect; nearly all actives have a fitted effect of over 40% in size
# Target sequence (Q9NUW8 whole entry, looked up): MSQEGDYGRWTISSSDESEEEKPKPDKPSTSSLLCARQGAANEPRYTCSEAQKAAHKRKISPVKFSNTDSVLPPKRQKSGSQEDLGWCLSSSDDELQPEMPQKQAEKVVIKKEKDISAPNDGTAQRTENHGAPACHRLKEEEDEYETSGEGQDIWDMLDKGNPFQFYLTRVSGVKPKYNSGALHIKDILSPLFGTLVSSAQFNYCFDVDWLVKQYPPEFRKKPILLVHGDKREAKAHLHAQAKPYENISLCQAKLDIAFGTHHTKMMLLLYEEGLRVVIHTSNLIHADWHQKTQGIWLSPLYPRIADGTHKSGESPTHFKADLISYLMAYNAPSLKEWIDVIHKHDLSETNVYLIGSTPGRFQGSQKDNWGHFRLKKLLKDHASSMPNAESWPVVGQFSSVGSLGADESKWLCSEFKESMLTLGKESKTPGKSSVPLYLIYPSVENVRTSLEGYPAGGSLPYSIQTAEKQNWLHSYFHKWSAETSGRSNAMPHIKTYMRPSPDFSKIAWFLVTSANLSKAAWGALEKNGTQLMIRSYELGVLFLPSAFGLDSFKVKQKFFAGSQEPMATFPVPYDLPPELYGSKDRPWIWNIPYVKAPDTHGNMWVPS
#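 Signal: AlphaScreen proximity between streptavidin donor and anti-FITC acceptor beads on intact substrate. Reaction: Tdp1 1 nM, substrate 15 nM final, 5 min RT after 15 min compound preincubation.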
# IL-1B inflam inh: blocks inflammasome-driven IL-1 beta release | THP-1 LPS/ATP IL-1B secretion, AlphaLISA, 16 h; hits give low values | activity change, % at 57.5 µM | hit rate 4.7% among 360,000 | AID 743279; in the data active = activity change below about -50%; inconclusive = mostly about -30% to -49%
#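 THP-1 cells pretreated 1 hr with compounds (up to 57.5 uM final), then stimulated with LPS (250 ng/mL final) plus ATP (1.25 mM final); secreted IL-1B measured by AlphaLISA after 16 hr, decreased signal indicating inhibition.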
# Giardia kill: kills Giardia lamblia | Giardia lamblia trophozoite viability | hit rate 0.15% among 340,000 | activity change, % at 7.66 µM, hits read low; in the data active = activity change below about -80%; inconclusive = between about -30% and that limit;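 also: parasites exposed to compound for two days anaerobically before the ATP read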
#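 Compounds were tested on trophozoites seeded at 100 cells/well and held 48 hrs at 37 deg C anaerobically. An ATP-based luminescent kit measured the remaining live cells.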
# TDP1 cell noCPT: qHTS for Inhibitors of human tyrosyl-DNA phosphodiesterase 1 (TDP1): qHTS in cells in absence of CPT; DT40 Tdp1-/- hTDP1 cells, no CPT, ATP luminescence, 48 h; Potency, µM (top dose mostly 46.2 µM), for inactives: at the highest dose activity change, negative = growth inhibition, most hits filed as inhibitors; hit rate 15% among 420,000; also: potency is read from the fitted curve at half-maximal effect; nearly all actives have a fitted effect of over 55% in size
#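 A cellular qHTS used chicken DT40 cells lacking endogenous Tdp1 but carrying stably transfected human TDP1. Compounds were applied without camptothecin, and cell growth kinetics were judged by ATP-dependent luminescence after ≥48 hr.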
# ELG1 repair inh: ELG1-dependent DNA repair inhibition | HEK293T ELG1-luciferase reporter, luminescence, 16 h; DNA damage induced by 5-fluorouridine | Potency, µM (series often up to 46.1 µM), inactives show at the top dose activity change, negative = inhibition, actives largely listed as inhibitors | hit rate 2.3% among 330,000; also: potency is read from the fitted curve at half-maximal effect; nearly all actives have a fitted effect of over 55% in size
#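 DMSO vehicle served as the neutral condition. Each well held 2,000 cells given 5-fluorouridine plus compound; after 16 hr at 37 °C/5% CO2, ONE-Glo was added and luciferase measured 30 min later.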
# Starred values were filed as active, the others as inactive; ? = inconclusive; / = no result shown; [ ] = dose if it differs, or a comment. In the library only some 19% were active in any assay of this set; here they are far more common. Unless noted, calls follow the shape of the dose curve; as a rule, active = well fitted curve in the direction sought with a large enough effect; inconclusive = small, poorly fitted or top-dose-only effect, or another doubt; inactive = no such curve, though single readings can be large; an effect the other way counts as inactive or inconclusive. % is scaled to controls: 0 for no effect and ±100 for the full control effect.
SMILES,TDP1 cell CPT,TDP1 block,IL-1B inflam inh,Giardia kill,TDP1 cell noCPT,ELG1 repair inh
Cc1cc(C)c(NC(=O)C2CC3CCC2C3)c(C)c1 (stereo not given),4.1%,/,18.6,44.0,?,?
O=C1NC(=O)C(=Cc2cccs2)C(=O)N1,18.4µM*,/,-17.6,18.1,16.4µM*,/
Nc1ccc(-c2ccc(N)c(Cl)c2)cc1Cl,/,14.4%,/,/,/,/
C=C(C)C1CCC(C)=CC1c1c(O)cc(O)cc1CCCCC (stereo not given),/,-2.0%,/,/,/,/
CN1CCc2cc3c(c4c2C1Cc1ccccc1-4)OCO3 (stereo not given),-3.9%,/,-53.6*,-9.3,-27.5%,?
COc1cccc2c1C(=O)c1c(O)c3c(c(O)c1C2=O)CC(O)(C(C)=NO)CC3OC1CC(N)C(O)C(C)O1 (stereo not given),0.206µM*,/,-97.0*,-20.4,0.184µM*,/
c1ccc(-c2ccncc2)cc1,7.3%,1.4%,-8.5,-1.7,-1.3%,9.7%
COC1=CC(=O)[C@]2(C=C1OC)OC[C@@H]1Oc3c(ccc4c3C=CC(C)(C)O4)C(=O)[C@@H]12,0.291µM*,-5.0%,-4.3,-15.7,0.206µM*,1.16µM*
CN1C(=O)CCS(=O)(=O)[C@@H]1c1ccc(Cl)cc1,/,3.0%[56.1 µM],/,/,/,/
COP(=S)(OC)Oc1nc(Cl)c(Cl)cc1Cl,/,20.7%,/,/,/,/
COC(=O)[C@@H]1C[C@@]2(O)[C@@H](O)[C@@H](O)[C@@H](O)C[C@H]2N1Cc1cccnc1,/,5.1%,/,/,/,/
O=C1NC(=S)NC(=O)C1=Cc1ccc(Br)s1,10.3µM*,9.8%,-100.4*,-9.0,9.2µM*,3.7%
Cc1ccc(-c2nnc(Nc3ccc(Br)cc3)c3ccccc23)cc1S(=O)(=O)NCc1nc2ccccc2[nH]1,?,/,/,/,23.1µM*,/
COc1ccc(OC)c(C(O)C(C)N)c1 (stereo not given),10.1%,2.7%,15.2,4.4,-2.9%,-1.2%
COc1ccc2c3c([nH]c2c1)C(C)NCC3 (stereo not given),2.59µM*,10.3%,0.0,-18.0,?,0.4%
Cc1cc(N2CCCCC2)nc2ccc(NC(=O)CCC(=O)N3CCN(c4cccc(Cl)c4)CC3)cc12,6.51µM*,2.7%,/,/,3.66µM*,/
Cc1cc(C=C2C(=O)NC(=S)NC2=O)c(C)n1-c1ccc2c(c1)OCO2,?,4.2%,-101.5*,15.9,?,-21.1%
C=C1CCN([C@@H](Cc2ccccc2)C(=O)Nc2ccc(OC)cc2)S(=O)(=O)c2ccccc21,?,/,-9.7,-28.0,?,/
O=C(/C=C/c1ccccc1)NCCc1cnc[nH]1,-11.0%,6.3%,8.4,26.7,?,16.9%
COC(=O)C1=C(c2ccc(F)cc2F)C[C@@H]2CC[C@H]1N2C(=O)N1CCCC1,?,-0.2%,21.2,-3.2,8.2µM*,3.8%
c1cc(OCCN2CC2)ccn1,3.26µM*,/,14.1,24.8,7.31µM*,/
CC(C)c1ccc(N2C(=O)NC(=O)/C(=C/C=C/c3ccco3)C2=O)cc1,5.17µM*,0.0%,?,-2.5,4.61µM*,?
COc1ccc(N2CCN(CCc3ccncc3)CC2)cc1,5.7%,0.0%,-11.2,13.9,-4.6%,1.2%
CC1=NN(c2ccccc2)C(=O)C1/C=C1\C(=O)NC(=O)N(c2cc(C)cc(C)c2)C1=O (stereo not given),-13.3%,2.5%,-8.7,-8.5,?,9.9%
CC(C)(C)c1ccccc1O,-7.1%,-0.1%,-10.1,-16.1,-0.7%,6.7%
SMILES,TDP1 cell CPT,TDP1 block,IL-1B inflam inh,Giardia kill,TDP1 cell noCPT,ELG1 repair inh
CC(=O)c1c(O)cc2c3c1OC(C)(C)C1CCC(C)(CC31)O2 (stereo not given),20.6µM*,/,2.0,/,13µM*,/
CCOP(=O)(C#Cc1ccccc1)C(O)c1ccc(Br)cc1 (stereo not given),?,/,-19.4,-4.1,?,?
NC(=NCCC[C@H](N)C(=O)O)N[N+](=O)[O-],3.0%,2.4%,/,/,-1.0%,/
CC1=Nc2ccccc2/C1=C/c1c(O)n(C)c(=O)[nH]c1=O,?,/,-102.9*,-17.7,?,-19.8%
CC[C@@H]1[C@@H]2C[C@H]3[C@H]4N(C)c5ccccc5[C@@]45C[C@@H]([C@@H]2[C@@H]5O)N3[C@H]1O,/,13.8%[21 µM],/,/,/,/
COC(=O)C1=C(c2ccc(F)cc2OCc2ccccc2)C[C@@H]2CC[C@H]1N2C(=O)N1CCC(O)CC1,?,1.1%,-13.3,6.1,?,-15.2%
CC(=O)c1ccc(N2CCN(S(=O)(=O)c3cc(-c4onc(C)c4C)ccc3C)CC2)cc1,8.2µM*,2.6%,/,/,9.2µM*,/
C=CCn1c(O)c(C=NC2CCN(Cc3ccccc3)CC2)c(=O)[nH]c1=O,-7.4%,/,0.0,-6.0,-20.5%,-16.9%
Cc1nn(Cc2ccccc2)c(C)c1C(=O)NCc1ccccc1F,-2.6%,3.7%,-22.9,-18.3,-19.8%,-7.4%
CCOc1ccc(-c2cn3c(n2)sc2cc(C(=O)N4CCCC(C)C4)ccc23)cc1 (stereo not given),10.3µM*,-2.9%,/,/,6.51µM*,/
CN(C)C(=O)CCSC(SCCC(=O)O)c1cccc(/C=C/c2ccc3ccc(Cl)cc3n2)c1 (stereo not given),?,5.7%,/,/,16.8µM*,/
CCOC(=O)C(SP(=S)(OC)OC)c1ccccc1 (stereo not given),/,-4.3%,/,/,/,/
CCOC(=O)[C@]12Cc3c(cc(OC)c(OC)c3OC)[C@H]1N(Cc1ccccc1)C(=O)c1ccccc12,?,/,?,-14.4,16.4µM*,/
O=S(=O)(c1ccccc1)N1Cc2ccccc2-n2nncc2C1,?,/,3.3,/,20.6µM*,/
Cc1ccc(C)c(NC(=O)Cn2nc(C)c3nn(-c4ccc(Cl)cc4)c(C)c3c2=O)c1,23.1µM*,2.7%,/,/,18.4µM*,/
CC(C)[C@H]1CC2C3CC=C4C[C@@H](O)CC[C@]4(C)C3CC[C@]2(C)[C@H]1O (stereo not given in full),-29.2%,-0.8%,-21.1,-5.4,?,11.8%
C=CCN1CC[C@@]23c4c5ccc(O)c4O[C@H]2/C(=N\N=C2/CC[C@@]4(O)[C@H]6Cc7ccc(O)c8c7[C@@]4(CCN6CC=C)[C@@H]2O8)CC[C@]3(O)[C@@H]1C5,?,13.2%[56.1 µM],/,/,29.9µM*,/
